Only some compounds are listed: those with a hit (about 11% of all), similar ones and a draw of the others.
AmpC inh no detg: qHTS Inhibitors of AmpC Beta-Lactamase (assay without detergent); P00811; Potency, µM (titrated, usually from 57.1 µM), without a hit: top-dose activity change, negative = inhibition, hits mostly inhibitors; hit rate 0.52% among 330,000; AmpC nitrocefin hydrolysis, absorbance 480 nm, 0.0001% Triton;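 further: plate controls were no compound for no effect and no enzyme for full effect; nearly all actives have a fitted effect of over 20% in size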
Target sequence (P00811 whole entry, looked up): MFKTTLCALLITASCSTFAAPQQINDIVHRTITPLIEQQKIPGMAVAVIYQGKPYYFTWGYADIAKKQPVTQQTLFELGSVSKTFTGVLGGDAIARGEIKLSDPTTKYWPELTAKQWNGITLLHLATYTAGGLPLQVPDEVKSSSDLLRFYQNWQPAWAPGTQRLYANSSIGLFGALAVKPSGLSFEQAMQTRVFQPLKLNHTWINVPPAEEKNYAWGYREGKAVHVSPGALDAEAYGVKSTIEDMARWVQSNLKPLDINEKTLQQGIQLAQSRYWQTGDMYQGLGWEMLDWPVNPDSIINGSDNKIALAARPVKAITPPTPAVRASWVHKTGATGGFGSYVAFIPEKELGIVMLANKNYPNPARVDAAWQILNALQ
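AmpC (5.3 nM in the dispensed reagent) in 20 mM phosphate pH 7.0 with 0.01% (detergent screen) or 0.0001% Triton X-100 was preincubated with compounds for 15 min at room temperature. Nitrocefin was then added from an 800 uM solution, and hydrolysis was followed at 480 nm.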
AmpC inh detg: qHTS Inhibitors of AmpC Beta-Lactamase (assay with detergent). P00811. AmpC hydrolysis of nitrocefin, absorbance 480 nm, 0.01% Triton. Potency, µM (titrated, usually from 114 µM), inactives show at the top dose activity change, negative = inhibition, hits mostly inhibitors. hit rate 0.041% among 370,000;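 further: 0% = no-compound wells and -100% = no-enzyme wells; nearly all actives have a fitted effect of over 25% in size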
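20 mM phosphate pH 7.0 + 0.01% (detergent screen) or 0.0001% Triton X-100; 5.3 nM AmpC reagent; cpd preinc 15 min RT; nitrocefin (800 uM stock) to start; A480 q20 s × 4 min; Activity was normalised to no-enzyme and no-compound control wells.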
Pf growth 48h: Primary qHTS for delayed death inhibitors of the malarial parasite plastid, 48 hour incubation; P. falciparum luciferase growth in erythrocytes, 48 h; Potency, µM (highest dose often 28.7 µM), without a hit: at the highest dose activity change, negative = inhibition, usual class: inhibitors; hit rate 5.9% among 310,000
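Luciferase-expressing P. falciparum in infected erythrocytes (2% hematocrit, 0.1% parasitemia final) in RPMI 1640/0.5% Albumax were exposed to compound for 48 hours at 37 C, 5% CO2; growth read as luminescence.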
AMA1-RON2 inh: qHTS for Inhibitors of AMA1-RON; Towards Development of Antimalarial Drug Lead: Primary Screen. Plasmodium falciparum AMA1 (3D7) - RON2 peptide interaction. AlphaScreen AMA1-biotinylated RON2 peptide binding. Potency, µM (series often up to 58.2 µM), without a hit: top-dose activity change, negative = inhibition, usual class: inhibitors. hit rate 0.2% among 360,000;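 further: 0% = vehicle wells and -100% = peptide control; nearly all actives have a fitted effect of over 45% in size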
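AMA1 (3D7) with his tag at 25 nM final met compounds first, then biotinylated RON2 peptide at 25 nM; detection used donor plus acceptor beads, 10 µg/mL apiece, read by AlphaScreen after 30 min at room temperature.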
HCV inhibitor: qHTS Assay for Inhibitors of Hepatitis C Virus (HCV); Huh7.5.1 HCVcc-Cre infection, luciferase reporter, 44 h; Potency, µM (highest dose often 41.8 µM), for the others: at the highest dose activity change, negative = inhibition, actives largely listed as inhibitors; hit rate 3.4% among 340,000; AID 651820, 2012
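A cell-based infection assay in which seeded cells (1,000 per well) receive test compound after 4 h, are inoculated with HCVcc-Cre at approximately 0.5 moi, and are incubated 44 h before luminescence detection.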
Pf growth 96h: Primary qHTS for delayed death inhibitors of the malarial parasite plastid, 96 hour incubation; P. falciparum luciferase reporter growth, 96 h; Potency, µM (doses to about 28.7 µM), for the others: top-dose activity change, negative = inhibition, most hits filed as inhibitors; hit rate 6.9% among 320,000
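Luminescence readout: decreased luciferase signal marks inhibited growth of reporter-expressing P. falciparum in infected red cells (2% hematocrit, 0.05% parasitemia final), exposed to compound two generations (96 h, 37 C, 5% CO2).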
The depositor's hits bear a star; ? = inconclusive; nt = no result shown; [ ] = another dose, or the depositor's remark. The call rests on the fitted dose curve; in most records, active means well fitted curve in the direction sought with a large enough effect; inconclusive means small, poorly fitted or top-dose-only effect, or another doubt; inactive means no such curve, though single readings can be large; an effect the other way counts as inactive or inconclusive. Unless noted, on the % scale 0 is the no-effect control and ±100 the full control effect; potency means the concentration at half of the fitted maximal effect.

SMILES	AmpC inh no detg	AmpC inh detg	Pf growth 48h	AMA1-RON2 inh	HCV inhibitor	Pf growth 96h
CN(C)c1ccc(C(C(=O)NCC2CCCO2)N(C(=O)c2snc(C(N)=O)c2N)c2ccccc2)cc1 (stereo unspecified)	-9%	8%	2.9µM*	-8%	-1%	11%
CN1CCN(CCNC(=O)c2ccc3nc(-c4ccc(F)cc4)c(-c4ccc(F)cc4)nc3c2)CC1	181%	?	9.3µM*	-1%	2.2µM*	?
O=C(Nc1ccc(F)cc1)C(c1ccccc1)N1CCN(S(=O)(=O)c2ccc3ccccc3c2)CC1 (stereo unspecified)	-20%	?	13µM*	-9%[11.6 µM]	-4%	0%
Cc1ccc(-n2nc(C(=O)N3CCN(c4cccc(C(F)(F)F)c4)CC3)c3c4ccccc4n(C)c3c2=O)cc1	nt	0%	nt	nt	nt	nt
CCOc1ccc(NC(=NCc2ccc3c(c2)OCO3)SC2CC(=O)N(c3ccc(C(=O)O)cc3)C2=O)cc1 (stereo unspecified)	30%	1%	?	4%	13%	9.3µM*
COc1ccc(CCNC(=O)Cn2nnc(-c3ccc(C(F)(F)F)cc3)n2)cc1OC	nt	-1%	nt	nt	nt	nt
CC/C(=N/Nc1ccccc1C)c1cnnc(SC)n1	-40%	0%	4.1µM*	8%	16%	2.3µM*
Cc1ccc(N(CC(=O)Nc2ccc(C)c(Cl)c2)S(=O)(=O)c2cccs2)cc1	nt	6%	nt	nt	nt	nt
CCOc1ccc(NC(=O)C2CCC(CNS(=O)(=O)c3ccc4c(c3)CCCC(=O)N4)CC2)cc1 (stereo unspecified)	nt	1%	nt	nt	nt	nt
CCS(=O)(=O)c1nc(S(=O)(=O)c2ccc(Cl)cc2)c(NCCCN2CCCC2=O)s1	112%	-1%	-13%	11%	1%	?
CC(C)C[C@H](NC(=O)c1nc[nH]c1C(=O)NCc1ccc(CNC(=O)OC(C)(C)C)cc1)C(=O)OCc1ccccc1	-22%	0%	?	111%	15%	?
CCN(CC)C(=O)c1ccc(-c2nnc(Nc3ccc(O)cc3)c3ccccc23)cc1	-27%	-14%	?	-4%	-26%	7%
Cn1cnnc1SCC(=O)Nc1cc(C(=O)O)cc(C(=O)O)c1	nt	2%	nt	nt	nt	nt
CCOC(=O)Cn1c(=O)oc2cc(S(=O)(=O)N3CCCc4ccccc43)ccc21	9%	?	nt	-2%	6%	-10%
Cc1ccc(NCc2ccc(O)c3ncccc23)cc1C	-14%	-1%	84%	29%	?	?
CC1CCCN(C(=O)CCS(=O)(=O)c2ccc3c(c2)n(C)c(=O)c(=O)n3C)C1 (stereo unspecified)	-6%	10%	44%	2%	8%	114%
CCOC(=O)/C=C1\CN(Cc2cc(OC)c(OC)c(OC)c2)S(=O)(=O)c2ccccc21	90%	-7%	?	6%	3.2µM*	?
O=C(COC(=O)c1ccc2[nH]c3c(c2c1)CCCC3)Nc1ccccc1	-36%	7%	-3%	-19%	13µM*	17%
C=CCn1c2ccccc2c(=O)c2cc(C#CC3(O)CCCCC3)ccc21	1%	7%	142%	19%	10µM*	?
O=C(CCc1ccccc1)N1CCc2c([nH]c3ccccc23)C1c1ccc(F)cc1 (stereo unspecified)	nt	-6%	nt	nt	nt	nt
O=C(CN1C(=O)C2CCCCC2C1=O)Nc1cccc(C(F)(F)F)c1 (stereo unspecified)	-5%	nt	nt	20%	4%	nt
Clc1cccc(Nc2nc(-c3cccnc3)cs2)c1	-4%	-1%	?	-11%	2.8µM*	36%
O=[N+]([O-])c1ccc(N2CCN(C(=S)NCc3ccc(Cl)cc3)CC2)cc1	-28%	7%	?	-4%	11µM*	2%
COc1ccc(NC(=O)CSC2=Nc3ccccc3C3=NC(CCC(=O)NCc4ccco4)C(=O)N23)cc1 (stereo unspecified)	nt	10%	nt	nt	nt	nt

From PubChem
